Screening data deposited in PubChem by National Center for Advancing Translational Sciences (NCATS).
Pol beta inh = qHTS Assay for Inhibitors of DNA Polymerase Beta; 340,000 tested, 1.3% active; Potency, µM (top dose mostly 114 µM), for the others: top-dose activity change, negative = inhibition, actives largely listed as inhibitors; AID 485314, 2010; Pol beta primer extension/strand displacement, fluorescence kinetic; note: potency is the fitted concentration of half-maximal effect; % is set by controls: 0 for no effect and ±100 for the full control effect
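Human Pol beta at 10 nM; strand-displacement substrate 50 nM final. Compound exposure 15 min at room temperature before start, reaction 10 min at room temperature.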
POLH inh = qHTS for Inhibitors of Polymerase Eta; DNA polymerase eta (Homo sapiens), Q9Y253; recombinant Pol eta, fluorescent DNA replication assay; Potency, µM (highest dose often 114 µM), for the others: top-dose activity change, negative = inhibition, most hits filed as inhibitors; 390,000 tested, 1.2% active; AID 588591, 2011; note: potency is the fitted concentration of half-maximal effect; % is set by controls: 0 for no effect and ±100 for the full control effect
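Pol eta at 10 nM preincubated with compounds 15 min at room temperature; reaction started with fluorescent substrate (50 nM final) and read kinetically at 0 and 10 min.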
POLK inh = qHTS for Inhibitors of Polymerase Kappa. DNA polymerase kappa (Homo sapiens), Q9UBT6. purified Pol kappa, fluorescent DNA synthesis assay, 10 min. Potency, µM (doses to about 107 µM), inactives show top-dose activity, negative = inhibition, usual class: inhibitors. 400,000 tested, 0.53% active; note: potency is the fitted concentration of half-maximal effect; % is set by controls: 0 for no effect and ±100 for the full control effect
Target sequence (Q9UBT6 whole entry, looked up): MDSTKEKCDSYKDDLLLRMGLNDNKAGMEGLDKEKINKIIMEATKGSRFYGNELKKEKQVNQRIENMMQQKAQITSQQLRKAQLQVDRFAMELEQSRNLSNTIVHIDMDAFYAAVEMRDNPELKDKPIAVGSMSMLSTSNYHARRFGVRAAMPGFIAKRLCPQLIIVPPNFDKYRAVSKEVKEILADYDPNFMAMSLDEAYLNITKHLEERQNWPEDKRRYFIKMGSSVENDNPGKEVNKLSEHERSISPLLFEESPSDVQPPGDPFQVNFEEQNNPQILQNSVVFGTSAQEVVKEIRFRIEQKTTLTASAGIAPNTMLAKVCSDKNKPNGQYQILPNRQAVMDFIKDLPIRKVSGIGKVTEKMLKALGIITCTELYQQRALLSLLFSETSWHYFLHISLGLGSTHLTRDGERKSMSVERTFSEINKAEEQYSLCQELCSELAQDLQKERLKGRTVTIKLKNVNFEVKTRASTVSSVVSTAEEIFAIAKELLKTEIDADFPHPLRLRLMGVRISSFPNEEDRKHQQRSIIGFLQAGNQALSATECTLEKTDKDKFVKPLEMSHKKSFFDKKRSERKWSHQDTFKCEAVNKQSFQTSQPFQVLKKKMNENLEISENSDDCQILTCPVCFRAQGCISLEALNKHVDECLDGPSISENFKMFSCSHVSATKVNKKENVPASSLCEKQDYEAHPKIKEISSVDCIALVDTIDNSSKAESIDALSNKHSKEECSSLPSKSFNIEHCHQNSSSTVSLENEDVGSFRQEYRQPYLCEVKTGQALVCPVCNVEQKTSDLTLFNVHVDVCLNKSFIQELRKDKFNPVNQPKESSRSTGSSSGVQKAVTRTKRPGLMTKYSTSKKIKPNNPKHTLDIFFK
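Inhibition of 10 nM Pol kappa is measured by a fluorescent read-out at 0 and 10 min following addition of 50 nM substrate (final), with a 15-min room-temperature compound preincubation.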
FEN1 inh = qHTS Assay for the Inhibitors of Human Flap endonuclease 1 (FEN1); P39748; Recombinant FEN1 flap cleavage, fluorescence, 15 min; Potency, µM (series often up to 114 µM), for the others: at the top dose activity change, negative = inhibition, actives largely listed as inhibitors; 390,000 tested, 0.35% active; AID 588795, 2011; note: potency is the fitted concentration of half-maximal effect; % is set by controls: 0 for no effect and ±100 for the full control effect; nearly all actives have a fitted effect of over 65% in size
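Quantitative HTS format: each compound was titrated, incubated with 10 nM nuclease for 15 min at room temperature, then challenged with flap substrate at 50 nM final. Signal change over 15 min gave concentration–effect curves.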
POLI inh = qHTS for Inhibitors of Polymerase Iota; Potency, µM (titrated, usually from 115 µM), for the others: at the top dose activity, negative = inhibition, usual class: inhibitors; Pol iota fluorescent replication assay, 10 min; 390,000 tested, 1% active; DNA polymerase iota (Homo sapiens), Q9UNA4; note: potency is the fitted concentration of half-maximal effect
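Pol iota at 10 nM preincubated 15 min with compounds at room temperature; reaction started with fluorescent substrate, 50 nM final. Fluorescence read kinetically at 0 and 10 min; buffer-only wells as negative control.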
PI5P4Ka inh = qHTS for Inhibitors of phosphatidylinositol 5-phosphate 4-kinase (PI5P4K) | PI5P4Kalpha enzyme, ADP-Glo luminescence, 60 min; hits give low values | max response, % | 330,000 tested, 1.2% active | AID 652105, 2013; active = max response of -50% or lower; inconclusive = between -30% and -50%; inactive = -30% or higher; note: value at the top dose of about 77 µM; % is set by controls: 0 for no effect and ±100 for the full control effect
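Compounds were pin-transferred onto PI5P4Kalpha and substrate in HEPES pH 7.4 buffer with EGTA, CHAPS and 5% DMSO. ATP (5 microM final) started the reaction, which ran 60 minutes at room temperature before ADP-Glo detection.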
PGK validate = qHTS for inhibitors of Phosphogylcerate Kinase: Hit Validation Screen. shares compounds with POLK inh. Potency, µM (top dose mostly 57.5 µM), for the others: top-dose activity change, negative = inhibition, actives largely listed as inhibitors. 500 tested, 79% active. TbPGK coupled GAPDH assay, Kinase-Glo luminescence; note: potency is the fitted concentration of half-maximal effect; % is set by controls: 0 for no effect and ±100 for the full control effect; nearly all actives have a fitted effect of over 65% in size
POLI cherry-pick = qHTS for Inhibitors of Polymerase Iota: Confirmatory Assay for Cherry-picked Compounds; Potency, µM, usual class: inhibitors; shares compounds with POLK inh; AID 720496, 2013; Pol iota primer extension, TAMRA/BHQ fluorescence; 1,500 tested, 77% active; note: potency is the fitted concentration of half-maximal effect
Numbers without * were called inactive; u = inconclusive; x = no result given; [ ] = dose if it differs, or a comment. The list is not random: actives were taken first. Their share in the collection is about 2.8%. Unless noted, calls come from the whole dose curve; as a rule, active = well fitted curve in the direction sought with a large enough effect; inconclusive = small, poorly fitted or top-dose-only effect, or another doubt; inactive = no such curve, though single readings can be large; an effect the other way counts as inactive or inconclusive.

SMILES	Pol beta inh	POLH inh	POLK inh	FEN1 inh	POLI inh	PI5P4Ka inh	PGK validate	others
Cc1csc(NC(=O)CN(C)S(=O)(=O)c2cccc3cccnc23)n1	u	1.2%	-2.7%	-7.5%	2.1%	-3.6	x
Nc1c(/C=C2/C=CC(=O)C(O)=C2)c(=O)nc2sc(CC(=O)N3CCCCC3)nn12	u	-10.2%	u	-1.9%	u	-11.2	1.63µM*
CN(C)c1ccc(-c2nc3ccccn3c2/N=C/c2ccc(Br)cc2)cc1	-1.3%	-12.5%	-10.8%	6.3%	5.5%	-9.2	u
Cc1ccc(C2=NN(CCC(=O)NCc3ccc4c(c3)OCO4)C(=O)CC2)cc1	-25.1%	-9.3%	-21.4%	-9.0%	18.0%	-11.9	x
O=c1nc(N2CCCC2)nc(N2CCCC2)[nH]1	4.6%	-2.6%	-10.3%	-2.5%	8.5%	6.6	x
C/C(=N\NC(=O)c1cc(O)cc(O)c1)c1ccc(NC(=O)Cc2ccccc2)cc1	1.58µM*	3.16µM*	22.4µM*	50.1µM*	5.01µM*	-89.9*	1.83µM*
COc1ccccc1NS(=O)(=O)c1cccc(C(=O)N/N=C/c2ccc(OCC(=O)O)cc2)c1	-27.1%	-15.2%	1.9%	-4.3%	-2.5%	-3.0	x
Cc1ccsc1/C=C1\CCc2ccccc2C1=O	-25.7%	1.7%	-2.9%	-10.2%	7.4%	u	14.6µM*
C#CCCCCCCCCCCCC(O)CC(O)CO (stereo unspecified)	x	x	-7.3%[60.1 µM]	x	x	x	x
CCCOCC(O)CCc1n[nH]c(=S)n1-c1ccccc1 (stereo unspecified)	39.2%	7.5%	-7.9%	0.0%	52.3%	5.0	x
Cc1ccc(NC(=O)Cn2ccn(Cc3ccc(Cl)cc3)c(=O)c2=O)cc1C	-20.8%	14.4%	-9.4%	-2.1%	-2.3%	x	x
CCOC(=O)c1ccc(NC(=O)CSc2nc(C)c(Cc3ccccc3)c(=O)[nH]2)cc1	6.7%	x	-5.7%	-4.3%	9.7%	x	x
Fc1ccc(-c2noc3ncnc(NC4CCCCC4)c23)cc1	12.4%	0.6%	7.2%	-9.5%	-12.9%	x	x
CN1c2ccccc2C(C)(C)C12C=Cc1cc(O)ccc1O2 (stereo unspecified)	-0.3%	-12.2%	-11.2%	-19.4%	-10.9%	x	x
CN(C)C(=O)c1cn(-c2ccccc2)nc1-c1cc2ccccc2o1	4.2%	-17.6%	-1.1%	-2.3%	16.3%	0.5	x
COc1ccc(CC(=O)NCC(c2cccs2)S(=O)(=O)c2ccc(Cl)cc2)cc1 (stereo unspecified)	7.94µM*	-25.4%	-6.7%[60.1 µM]	-20.6%	-3.8%	x	6.51µM*
Cc1nc(-c2ccccc2)sc1CCNS(=O)(=O)c1ccc(Br)cc1	5.6%	-9.4%	-9.8%[60.1 µM]	-11.3%	-12.8%	x	x
C(=C\c1nc2ccccc2[nH]1)/c1ccccc1	4.1%	-2.3%	-19.9%	-4.5%	6.3%	x	16.3µM*
Cc1nc(SC(C)C(=O)Nc2cccc(C(F)(F)F)c2)c2c(C)c(C(=O)O)sc2n1 (stereo unspecified)	u	u	u	u	7.2%	0.3	x	POLI cherry-pick=33.6*
O=C(Cn1c2ccccc2c(=O)c2ccccc21)N/N=C/c1cc([N+](=O)[O-])ccc1N1CCCCCC1	2.51µM*	2.82µM*	-7.1%	-20.0%	45.4%	1.0	x	POLI cherry-pick=u
